Bioassay records: PubChem, National Center for Advancing Translational Sciences (NCATS)
A selection: hits, their analogues and other compounds. The true share with any hit is near 6.1%.
D1 ag: Allosteric Agonists of the Human D1 Dopamine Receptor: qHTS. D(1A) dopamine receptor (Homo sapiens), P21728. HEK293 T-REx D1 cells, calcium flux, agonist mode. activation, % at 2 µM. 360,000 tested, 1% active; in the data active means activation above about 30%
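Tetracycline-induced HEK293 TREx D1 cells, force-coupled to calcium signalling, were dye-loaded with a no-wash calcium kit. Compound was pin-added after a 10 s baseline. Fluorescence was read kinetically at 1 cycle/s for 180 s, with calcium rises flagged as agonism.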
D1 PAM: Potentiators of Human D1 Dopamine Receptor: qHTS | HEK293 TREx D1 cells, calcium flux, dopamine EC20 potentiation | potentiation, % at 10 µM | 360,000 tested, 0.036% active | AID 504651, 2011; in the data active means potentiation above about 30%
D1 antag: Antagonist of Human D 1 Dopamine Receptor: qHTS. D(1A) dopamine receptor (Homo sapiens), P21728. HEK293 TREx D1 cells, calcium flux, dopamine EC80; active compounds read low. activity change, negative = inhibition, % at 10 µM. 360,000 tested, 3.2% active. AID 504652, 2011; in the data active means activity change below about -30%
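Kinetic fluorescence of a calcium dye serves as the read-out. D1-expressing Hek293 Trex cells, induced overnight at 30 C, are exposed to compound for 180 s before an EC80 dopamine addition, then read 180 s further.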
DRD3 agonist: qHTS of D3 Dopamine Receptor Agonist: qHTS; AID 652048, 2013; D3R DiscoveRx beta-arrestin cells, luminescence, 90 min; max activation, %; 410,000 tested, 0.58% active; D(3) dopamine receptor (Homo sapiens), P35462; in the data active means max activation above about 30%
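Cells at 1500/well, incubated overnight, then treated with pinned compounds (dopamine as control) for 90 min at 37 degrees C. DiscoveRx reagent added for 30 - 60 minutes at room temperature; luminescence read.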
ERG-DNA inh: qHTS for Small Molecule Inhibitors of the ERG Ets/DNA interaction; 370,000 tested, 0.028% active; AID 624246, 2012; Transcriptional regulator ERG (Homo sapiens), P11308; Potency, µM (doses to about 76.9 µM), actives largely listed as inhibitors; fluorescence polarization, His-ERG Ets domain / labelled DNA; active means well fitted inhibition curve with a large enough effect in the polarisation, with a control signal flat; inconclusive means small, poorly fitted or top-dose-only effect, or effect the other way, or a change in a side signal; inactive means no such curve, though single readings can be large or run the other way; the % refers to the polarisation;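 further: polarization taken with two DNA probes labelled with fluorescein and Texas red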
Target sequence (P11308 whole entry, looked up, the tested form may be a part): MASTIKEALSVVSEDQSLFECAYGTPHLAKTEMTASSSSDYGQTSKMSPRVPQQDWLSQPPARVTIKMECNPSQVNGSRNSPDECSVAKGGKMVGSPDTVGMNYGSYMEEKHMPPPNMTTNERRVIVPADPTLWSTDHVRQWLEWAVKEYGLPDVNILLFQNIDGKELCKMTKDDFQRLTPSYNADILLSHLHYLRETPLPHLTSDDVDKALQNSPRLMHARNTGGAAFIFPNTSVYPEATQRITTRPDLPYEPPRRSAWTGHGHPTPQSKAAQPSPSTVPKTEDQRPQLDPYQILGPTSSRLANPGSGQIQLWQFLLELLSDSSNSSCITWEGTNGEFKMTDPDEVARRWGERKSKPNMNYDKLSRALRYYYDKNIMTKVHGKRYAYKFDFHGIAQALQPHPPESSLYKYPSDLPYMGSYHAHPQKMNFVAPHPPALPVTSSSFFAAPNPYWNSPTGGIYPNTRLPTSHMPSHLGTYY
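His-tagged ERG Ets domain (1 uM in the protein solution; 300mM KCl, 50mM Tris-HCl, 1mM EDTA, 1mM DTT, pH 7.5) received compound, then a probe mix of 5 nM fluorescein-DNA and 100nM Texas-615-DNA. Fluorescence polarization was read for both dyes.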
DRD3 antagonist: qHTS of D3 Dopamine Receptor Antagonist: qHTS; D(3) dopamine receptor (Homo sapiens), P35462; 360,000 tested, 2.5% active; D3R cells, DiscoveRx beta-arrestin luminescence, antagonist mode; active compounds read low; max response, negative = inhibition, %; AID 652054, 2013; in the data active means max response below about -50%; inconclusive means no clear call, values can overlap the other calls
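Cells expressing the human receptor were seeded at 1500 cells/well, incubated overnight at 37 degrees C in 5% CO2, then exposed to library compounds with dopamine controls for 90 minutes at 37 degrees C before luminescent detection.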
Numbers stand for hits.

`COc1ccc(/C=C\C(=O)CC(O)(c2ccccc2)C(F)(F)F)cc1` (stereo unspecified) gave D1 ag inactive, D1 PAM inactive, D1 antag inactive, DRD3 agonist inactive, ERG-DNA inh inactive and DRD3 antagonist -70.
COc1ccc(NC(=O)c2ccc3nc(C)c(N(C)C(=O)CCc4ccccc4)n3c2)cc1OC was read as DRD3 agonist inactive and DRD3 antagonist inactive.
`Cc1nnc(N2C(=O)C(O)=C(C(=O)c3ccco3)C2c2cccc([N+](=O)[O-])c2)s1` (stereo unspecified) gave D1 ag inactive, D1 PAM inactive, D1 antag inactive, DRD3 agonist inactive, ERG-DNA inh inactive and DRD3 antagonist inactive.
Screening Cc1cc(OCC(=O)Nc2cccc(S(=O)(=O)N3CCCC3)c2)ccc1Cl returned D1 ag inactive, D1 PAM inactive, D1 antag -30, DRD3 agonist inactive, ERG-DNA inh inactive and DRD3 antagonist inactive.
`CCn1c(CC(=O)Nc2ccccc2F)nnc1SCC(=O)Nc1nncs1` gave D1 ag inactive, D1 PAM inactive, D1 antag inactive, DRD3 agonist inactive, ERG-DNA inh inactive and DRD3 antagonist inactive.
For Cc1ccccc1CC1(CO)CCCN(C(=O)Cc2c(F)ccc(F)c2F)C1 (stereo unspecified) the results were D1 ag inactive, D1 PAM inactive, D1 antag inactive, DRD3 agonist inactive, ERG-DNA inh inactive and DRD3 antagonist inactive.
O=C(Cn1cnc2cc([N+](=O)[O-])ccc2c1=O)NCc1ccc(Cl)cc1 was read as D1 ag inactive, D1 PAM inactive, D1 antag inactive, DRD3 agonist inactive, ERG-DNA inh inactive and DRD3 antagonist inactive.
`Nc1c(C(=O)Nc2ccccc2)sc2nc3c(c(-c4ccco4)c12)CCCC3` gave D1 ag inactive, D1 PAM inactive, D1 antag inactive, DRD3 agonist inactive, ERG-DNA inh inactive and DRD3 antagonist inactive.
For O=C(Nc1ccc(Cl)cc1)c1cncs1 the results were D1 ag inactive, D1 PAM inactive, D1 antag -47, DRD3 agonist inactive, ERG-DNA inh inactive and DRD3 antagonist inactive.
Screening O=C(Nc1ccc2c(c1)OCCO2)c1ccc(Cl)c([N+](=O)[O-])c1 returned D1 ag inactive, D1 PAM inactive, D1 antag inactive, DRD3 agonist inactive, ERG-DNA inh inactive and DRD3 antagonist inactive.
For Cc1nccn1C[C@@H]1CCc2c(c3ccccc3n2C)C1=O the results were D1 ag inactive, D1 PAM inactive, D1 antag inactive, DRD3 agonist inactive, ERG-DNA inh inconclusive and DRD3 antagonist -79.
For Cc1cccc(N2CCN(C(=O)CN3C(=O)COc4ccc(S(=O)(=O)N5CCCC5)cc43)CC2)c1C the results were D1 ag inactive, D1 PAM inactive, D1 antag inactive, DRD3 agonist inactive and ERG-DNA inh inactive.
`O=C(Nc1ccc(Cl)cc1Cl)c1cccc(N2C(=O)C=CC2=O)c1` gave D1 ag inactive, D1 PAM inactive, D1 antag inactive, DRD3 agonist inactive, ERG-DNA inh inactive and DRD3 antagonist -85.
COc1cc(CN2CCCC(C(=O)c3ccccc3SC)C2)cc(OC)c1 (stereo unspecified) was read as D1 ag inactive, D1 PAM inactive, D1 antag inactive, DRD3 agonist inactive, ERG-DNA inh inactive and DRD3 antagonist inactive.
c1ccc(Cc2ccc(OCCCNC3CCCC3)cc2)cc1 was read as D1 ag 56, D1 PAM inactive and D1 antag inactive.
For Cc1ccc(/C=C/C(=O)Nc2ccc(Oc3ccccc3)cc2)o1 the results were D1 ag inactive, D1 PAM inactive, D1 antag -32, DRD3 agonist inactive, ERG-DNA inh inactive and DRD3 antagonist inactive.
Cc1ccccc1NC(=O)CCc1c(C)nn(-c2ccc(N3CCOCC3)nn2)c1C was read as D1 ag inactive, D1 PAM inactive, D1 antag inactive, DRD3 agonist inactive, ERG-DNA inh inactive and DRD3 antagonist inactive.
`O=C(Nc1ccccc1)c1ccc2c(c1)CCN2S(=O)(=O)c1ccccc1` gave D1 ag inactive, D1 PAM inactive, D1 antag -32, DRD3 agonist inactive, ERG-DNA inh inactive and DRD3 antagonist inactive.
`COc1c(Cl)ccc(Cl)c1C(=O)NC(=O)N1CCOCC1` gave D1 ag inactive, D1 PAM inactive, D1 antag inactive, DRD3 agonist inactive, ERG-DNA inh inactive and DRD3 antagonist inactive.
`COc1ccccc1NC(=O)N(CCCN1CCOCC1)Cc1cc2cc3c(cc2[nH]c1=O)OCO3` gave D1 ag inactive, D1 PAM inactive, D1 antag inactive, DRD3 agonist inactive, ERG-DNA inh inactive and DRD3 antagonist inactive.
Screening O=S(=O)(CCNCCc1ccccc1)NC1CCCCC1 returned DRD3 agonist inactive, ERG-DNA inh inactive and DRD3 antagonist -84.
Screening Cc1ccc(C)n1-c1c(C(=O)NCCCN2CCN(c3ccc(F)cc3)CC2)sc2ncccc12 returned D1 ag inactive, D1 PAM inactive, D1 antag -56, DRD3 agonist inactive and ERG-DNA inh inactive.
COc1ccc(Cl)cc1-c1cc(C(=O)Nc2ccc(Br)cc2)[nH]n1 was read as DRD3 agonist inactive and DRD3 antagonist -76.
`COc1ccccc1NC(=O)CSc1nnc(Cn2cnc3ccccc32)o1` gave D1 ag inactive, D1 PAM inactive, D1 antag inactive, DRD3 agonist inactive, ERG-DNA inh inactive and DRD3 antagonist inactive.
For CN(C)c1ccc(/C=C/C=N/Nc2nc(N3CCOCC3)nc(N3CCOCC3)n2)cc1 the results were D1 ag inactive, D1 PAM inactive, D1 antag -34.9, DRD3 agonist inactive, ERG-DNA inh inactive and DRD3 antagonist inactive.
`COc1ccc(NC(=O)N2CCc3ccccc3C2)cc1` gave D1 ag inactive, D1 PAM inactive, D1 antag inactive, DRD3 agonist inactive, ERG-DNA inh inactive and DRD3 antagonist inactive.
C#CCOc1ccc(CNC[C@H]2O[C@@H](n3cnc4c(N)ncnc43)[C@H](O)[C@@H]2O)cc1 was read as DRD3 agonist inactive, ERG-DNA inh inactive and DRD3 antagonist inactive.
Screening C=CCNC(=S)Nc1ccc2nsnc2c1 returned D1 ag inactive, D1 PAM inactive, D1 antag -90, DRD3 agonist inactive, ERG-DNA inh inactive and DRD3 antagonist inactive.
